Screening data deposited in PubChem by National Center for Advancing Translational Sciences (NCATS).
KB-3-1 tox – KB-3-1 parental cell cytotoxicity; KB-3-1 viability, CellTiter-Glo ATP luminescence, 72 h; Potency, µM (highest dose often 46.1 µM), most hits filed as cytotoxic; 400,000 tested, 1.4% active; AID 1347075; further: nearly all actives have a fitted effect of over 60% in size
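Parental KB-3-1 viability, qHTS format: 72 h compound exposure, 37 °C; CellTiter-Glo; media-only wells and DMSO plates as controls; concentration-effect fits on corrected data.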
TDP1 cell noCPT – qHTS for Inhibitors of human tyrosyl-DNA phosphodiesterase 1 (TDP1): qHTS in cells in absence of CPT | DT40 Tdp1-/- hTDP1 cells, no CPT, ATP luminescence, 48 h | Potency, µM (top dose mostly 46.2 µM), most hits filed as inhibitors | 420,000 tested, 15% active; further: nearly all actives have a fitted effect of over 55% in size
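Chicken DT40 Tdp1-/- cells stably complemented with human TDP1 were seeded at 400 cells/well with DMSO in place of 20 nM camptothecin. After compound pinning, cells grew at least 48 hr at 37 °C; viability read by CellTiter-Glo luminescence.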
DT40 TDP1 CPT – DT40-hTDP1 cell growth loss with CPT. chicken DT40 Tdp1-/-;hTDP1 cells + 20 nM CPT, ATP luminescence, 48 h. Potency, µM (top dose mostly 46.2 µM), actives largely listed as inhibitors. 420,000 tested, 12% active. AID 686979; further: nearly all actives have a fitted effect of over 55% in size
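Cell growth measured by CellTiter-Glo luminescence after a minimum 48 h, 37 C compound exposure with 20 nM CPT in Tdp1-knockout DT40 cells stably expressing hTDP1, seeded 400/well; qHTS titration format.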
KB-V1 cytotox – kills drug-selected multidrug resistant KB-V1 cells; 400,000 tested, 3.4% active; KB-V1 MDR cells viability, CellTiter-Glo, 72 h; Potency, µM (series often up to 46.1 µM), hits mostly cytotoxic; further: nearly all actives have a fitted effect of over 60% in size
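Cytotoxicity toward P-gp-expressing KB-V1 cells was determined as loss of CellTiter-Glo luminescence after 72 h at 37 degrees C. Compounds were tested in quantitative HTS format across a concentration range, with curves fitted to normalized data.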
HT1080NT lethal – kills 2HG-producing HT-1080-NT fibrosarcoma cells | HT-1080-NT fibrosarcoma viability, CellTiter-Glo ATP luminescence, 48 h | Potency, µM (doses to about 46.1 µM), usual class: cytotoxic | 360,000 tested, 1.6% active | AID 686970;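 further: NT is the 2HG producing partner of a matched IDH1 knockdown line; nearly all actives have a fitted effect of over 55% in size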
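A 48-hour cytotoxicity screen used HT-1080-NT cells plated 2 hours before compound delivery. ATP-based CellTiter-Glo luminescence measured viability, normalized to DMSO and no-cell controls.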
HT1080 IDH1KD tx – HT-1080 IDH1 knockdown cell toxicity (counter line). HT-1080 IDH1 knockdown viability, ATP luminescence, 48 h. Potency, µM (titrated, usually from 46.1 µM), usual class: cytotoxic. 360,000 tested, 2% active. AID 686971
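% activity derives from luminescence (CellTiter-Glo), normalised to DMSO and no-cell wells. HT-1080-IDH1KD cells, 750/well, had 48 h compound exposure at 37 °C.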
Numbers stand for hits; n = inactive; u = inconclusive; x = no result given; [ ] = another dose, or the depositor's remark. Shown are actives, neighbours in structure and some others; about 19% of the full set was active somewhere. The call rests on the fitted dose curve; in most records, active means well fitted curve in the direction sought with a large enough effect; inconclusive means small, poorly fitted or top-dose-only effect, or another doubt; inactive means no such curve, though single readings can be large; an effect the other way counts as inactive or inconclusive.

SMILES	KB-3-1 tox	TDP1 cell noCPT	DT40 TDP1 CPT	KB-V1 cytotox	HT1080NT lethal	HT1080 IDH1KD tx
COc1ccc(-n2c(=O)c(-c3cc(F)cc(F)c3)nc3cnc(N4CCNCC4)nc32)cc1	x	21µM	15µM	x	x	x
CN(CC(=O)Nc1ccc(F)cc1)c1ccc(S(=O)(=O)N2CCCCC2)cc1[N+](=O)[O-]	n	u	u	13µM	n	n
CC(=O)c1c(C)[nH]c(C(=O)N2CCN(S(=O)(=O)c3ccc(C)cc3C)CC2)c1C	n	18.4µM	u	n	n	n
Cc1csc2nc(COC(=O)c3ccc(NC(=O)c4ccccc4Br)cc3)cc(=O)n12	x	18.4µM	20.6µM	x	x	x
COc1ccc(-c2ccc(CN3C(C(C)C)C(=O)N(Cc4cn(CCC5OCCO5)nn4)CCS3(=O)=O)cc2)cc1 (configuration not stated)	n	8.2µM	9.2µM	u	n	n
Cc1ccc(CNC(=O)CCCCCn2c(=O)c3sccc3n(CC(=O)N3CCCCC3C)c2=O)cc1 (configuration not stated)	n	u	u	n	x	x
CSc1ncnc2c1ncn2CCCN1CCN(Cc2cccc3ccccc23)CC1	n	23µM	u	u	n	n
O=C(NCc1ccccc1)C1C(c2ccccc2)=Nc2ccccc2N1C(=O)c1cccnc1 (configuration not stated)	n	n	n	u	n	n
O=C(O)/C=C\c1cc2c(cc1[N+](=O)[O-])OCO2	n	n	n	n	n	n
CS(=O)(=O)Nc1ccc2c(c1)[C@@H]1C[C@@H](CC(=O)NCc3cccnc3)O[C@H](CO)[C@@H]1O2	n	n	n	n	n	n
O=C(Nc1ccc(F)c(Cl)c1)C1Cc2c(-c3cccc(F)c3)ccnc2O1 (configuration not stated)	n	u	u	u	u	u
CC(C)c1ccc(NC(=O)CN2C(=O)c3cccc4cccc2c34)cc1	x	n	n	x	x	x
COc1cccc(C(O)c2ncc(-c3cccc(F)c3)[nH]2)c1 (configuration not stated)	n	n	u	n	n	n
COc1ccccc1N1CCN(C(=O)C(Sc2ccccc2)c2ccccc2)CC1 (configuration not stated)	u	u	18.4µM	u	u	u
CC(=O)Nc1ccc(C(=O)CSc2nnc(-c3ccccc3F)n2CCc2ccccc2)cc1	n	13µM	u	n	n	n
CCOC(=O)c1cc2occc2n1CC(=O)N1CCCc2ccccc21	n	u	u	16.4µM	n	n
CCCOc1ccc(-c2c(C(=O)N/N=C/C3CCCCC3)nnn2-c2nonc2N)cc1	n	12µM	26µM	n	n	n
CCCC(C)C(=O)Nc1ccc(S(=O)(=O)Nc2nccs2)cc1 (configuration not stated)	n	n	n	n	n	n
CCN(CC)CCCNC(=O)c1cc(-c2ccccc2)c(N2CCCCC2)s1	18µM	15µM	u	u	u	u
N#Cc1cnc2nc(SCc3ccccc3)nn2c1	n	u	n	n	n	n
COc1cccc(/C=N/NC(=S)NC2CC3CC2C2C=CCC32)c1O (configuration not stated)	n	29.1µM	u	n	n	n
COc1ccc(-n2nc(C(=O)NCC(=O)N3CCC(C)CC3)c3ccccc3c2=O)cc1	n	u	n	n	n	n
Clc1ccc(C(c2nnnn2C2CCCC2)N2CCN(Cc3ccncc3)CC2)cc1 (configuration not stated)	n	u	u	n	n	n
COC(=O)c1ccc(Cl)c(NC(=O)CN(c2ccccc2)S(=O)(=O)c2ccc(OC)cc2)c1	n	16µM	u	u	n	n
OCCn1c(SCCOc2ccccc2F)nc2ccccc21	n	u	n	n	n	n
SMILES	KB-3-1 tox	TDP1 cell noCPT	DT40 TDP1 CPT	KB-V1 cytotox	HT1080NT lethal	HT1080 IDH1KD tx
Cc1cc(F)ccc1NC(=O)CCSc1nc(-c2ccco2)cc(C(F)(F)F)n1	n	n	n	n	x	x
O=C(CSc1ccccn1)Nc1ccc2[nH]c(=O)[nH]c2c1	n	n	n	n	n	n
CCCC(=O)Nc1cc(OC)c(NC(=S)Nc2cccc(C)c2)cc1OC	n	n	u	n	n	n
COc1ccc(CCNC(=O)c2ccc3c(c2)sc2nc(-c4ccccc4)cn23)cc1OC	x	7.3µM	5.2µM	x	x	x
COc1ccccc1CN1C[C@@H]2C[C@@H](c3ccccc3OC)N3CCC[C@@]23C1=O	n	u	16µM	n	n	n
CC(=O)N(Cc1ccccc1)Cc1nc2sc(C)c(C)c2c(=O)[nH]1	n	13µM	n	u	n	n
OCC[C@H]1C[C@@H](O)[C@H](O)[C@@]2(Cc3ccccc3CO2)O1	n	n	n	n	n	n
COc1ccc(-c2nn(-c3ccccc3)cc2C(=O)NCC(c2cccs2)N2CCOCC2)cc1 (configuration not stated)	n	u	u	u	n	n
O=C(c1cnccn1)N1CCC2(CC1)CN(Cc1nccs1)C2	x	n	n	x	x	x
Cc1ccc(-n2nnc(-c3nsc(NC(=O)c4ccc(C)c(C)c4)n3)c2C)cc1	n	13µM	13µM	n	x	x
COc1ccc(-c2nc3cnc(N4CCOCC4)nc3n(C3CC3)c2=O)cc1	x	n	n	x	x	x
CCOC(=O)N1CCN(C(=O)Cc2cccc3ccccc23)CC1	n	u	n	n	n	n
Clc1cccc(-c2nc(NCCCN3CCOCC3)c3ccccc3n2)c1	n	23.1µM	u	n	20.6µM	u
COc1cccc(C(=O)CC(=O)C(=O)Nc2ccc(C)cc2Cl)c1	n	u	u	n	n	n
CCCCC1CC(C)(C(=O)CSc2nc3ccccc3s2)OC1=O (configuration not stated)	n	0.65µM	n	n	n	n
CC(C)(C)S(=O)N1Cc2cc(C(=O)NCc3ccc4c(c3)OCO4)nc(-c3cccc(-c4ccncc4)c3)c2[C@H]1CCO (some centres not stated)	n	u	u	n	u	u
CC(=O)Nc1ccc(S(=O)(=O)N(C)CC(=O)NNC(=O)Cc2nc3ccccc3n2C)cc1	n	n	n	n	n	n
CC(C)C[C@@H](CN1CCC[C@@H]1CN1C(=O)C(=O)NC[C@@H]1Cc1ccccc1)N1C[C@H](Cc2ccc(O)cc2)N(CC2CCCCC2)C(=O)C1=O	u	u	u	u	n	n
NC(=O)COc1ccc(-c2noc(COc3ccccc3[N+](=O)[O-])n2)cc1	n	n	n	n	n	n
CC(Nc1nc(=S)nc(Nc2ccc(F)cc2)[nH]1)c1ccccc1 (configuration not stated)	n	u	21µM	n	n	n
Cc1ccccc1CC1(C)C(=O)Nc2ccc(S(=O)(=O)NC3CCCCC3)cc21 (configuration not stated)	n	21µM	u	n	n	n
Cc1ccccc1-n1nc(CO)c(C(=O)NCC(c2ccccc2)c2ccccc2)n1	x	20.6µM	u	x	x	x
COc1cc2c(cc1OC)-c1c(OC)c(OC)cc3ccnc(c13)C2=O	u	4.11µM	4.11µM	n	n	n
CCCSc1ncc(Cl)c(C(=O)NCc2ccc(OC)cc2)n1	x	u	n	x	x	x
O=C(NCCC1CCCCN1S(=O)(=O)c1ccccc1)C(=O)Nc1ccc(F)cc1F (configuration not stated)	u	18µM	18µM	u	n	n
CCOc1ccc(S(=O)(=O)Nc2ccc(C(=O)N3CC(C)OC(C)C3)cc2)cc1 (configuration not stated)	n	n	u	n	n	n
CC(C)(C)C1CCC(OC(=O)C[N+]2(C)CCCC2)CC1 (configuration not stated)	n	5.17µM	4.11µM	n	n	n
